# About 83,000 compounds went through this panel and 20% of them were active in at least one assay; those are over-represented in the sample as a whole.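 Note: values are percent growth. 100 is the growth of untreated cells, values between 100 and 0 indicate rising inhibition; between -100 and 0 indicates cell death.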 A number with no mark means an inactive call. Activity calls are given as the source filed them.
# Tested on: UO-31 renal
# Assay: NCI-60 one-dose screen, 48 h (100 = growth as untreated, 0 = no growth, -100 = all killed)
# Conditions: 10 µM unless noted
# Procedure: Growth inhibition of the UO-31 human tumor cell line is measured as a screen for anti-cancer activity. Cells are grown in 96 well plates and exposed to the test compound for 48 hours. Compounds are tested at a single concentration, which is 10^-5 M for most compounds. The reported endpoint is percent growth (GI% or GIPRCNT), where numbers from 0 - 100% represent growth inhibition, and numbers from -100% - 0 represent cell death. For example, a value of 40 represents 60% growth inhibition. A value of 0 means no net growth occurred over the course of the experiment. A value of -40 indicates 40% of cells at the beginning of the experiment died by the end of the experiment. A value of -100 means all cells are dead at the end of the experiment.
# NCI-60 Human Tumor Cell Lines Screen was performed using the standard one-dose NCI protocol, which is described in more detail at https://dtp.cancer.gov/discovery_development/nci-60/default.htm.
# Compounds with GIPRCNT values below 10 were considered active. Activity score was based on GIPRCNT using the following formula: […]
# Score is 0 for GIPRCNT values of 100 or above, 50 for GIPRCNT values of 0, and 100 for GIPRCNT values of -100.
row,Structure (SMILES),growth
1,O=C1/C(=C\c2ccco2)SC(=S)N1CCc1ccc(O)cc1,54%
2,COC(=O)[C@]12CC[C@@H](C(=O)/C=C/c3cccnc3)[C@@H]1[C@H]1CC[C@@H]3[C@@]4(C)C/C(=C/c5cccnc5)C(=O)C(C)(C)[C@@H]4CC[C@@]3(C)[C@]1(C)CC2,-100% (active)
3,Cn1cc(-c2csc(-c3cn(CCNC(=O)OC(C)(C)C)c4ccc(F)cc34)n2)c2cccnc21,39.7%
4,C=C(C)[C@@H]1CC[C@]2(C)[C@H](CC=C3[C@@H]4CC(C)(C)CC[C@]4(C(=O)OC)CC[C@]32C)[C@@]1(C)CC/C(N)=N/O,40.3%
5,CCN1CCN(C(=O)[C@]23CC[C@@H](C)[C@H](C)[C@H]2C2=CC[C@@H]4[C@@]5(C)C/C(=C/c6cccc(OC)c6OC)C(=O)C(C)(C)[C@@H]5CC[C@@]4(C)[C@]2(C)CC3)CC1,30.3%
6,O=C(O)/C(=C/c1ccc(O)cc1)c1ccccc1,68.9%
7,COc1ccc(C2CC(=O)c3c(nc4ccc(Cl)cc4c3N)C2)cc1 (stereo not given),92.2%
8,Cc1nn2c(-c3nc4cc(Cl)c(Cl)cc4[nH]3)c(-c3ccc(F)cc3)nc2s1,-67.1% (active)
9,CCC(c1ccc(OC)cc1)C(CC)c1ccc(O)c(CN2CCCCC2)c1 (stereo not given),39.6%
10,COc1cccc(-c2nn(-c3ccccc3)cc2-c2ccnc(NCCCNS(=O)(=O)c3ccc(C(F)(F)F)cc3)c2)c1,11.3%
11,Oc1ccc(CCC2CCCC(CCc3ccc(OCCF)cc3)N2)cc1 (stereo not given),72%
12,O=C1OC(c2ccc(Cl)c(Cl)c2)=C/C1=C/c1cccc([N+](=O)[O-])c1,68%
13,COc1cnc2c(c1)C(=O)c1c-2n(CCCNCCN2CCOCC2)c(=O)c2cc([N+](=O)[O-])ccc12,-85.8% (active)
14,CC(C)=CCC[C@](C)(O)[C@H]1CC[C@]2(C)[C@@H]1CC[C@@H]1[C@@]3(C)C/C(=C/c4ccc(Br)cc4)C(=O)C(C)(C)[C@@H]3CC[C@]12C,70.4%
15,C[C@@H](Oc1ccc(C(=O)NS(=O)(=O)C(C)(C)C)cc1C(F)(F)F)c1ccc(Oc2ccccc2)cn1,58.8%
16,O=C(N/N=C\c1c(O)ccc2ccccc12)C1CC1,8.64% (active)
17,C=C(C)[C@@H]1CC[C@]2(C)[C@H](CC=C3[C@@H]4CC(C)(C)CC[C@]4(C=O)CC[C@]32C)[C@@]1(C)CCCN,44.6%
18,CCSc1sc(-c2ccc(C)cc2)nc1[P+](c1ccccc1)(c1ccccc1)c1ccccc1,-33% (active)
19,CC1(C)c2ccccc2C(=O)C1(Br)Cc1ccccc1 (stereo not given),56.6%
20,C/C(Cc1ccc(Cl)cc1)=C(/c1ccc(Cl)cc1)c1ccc(OCCN2CCCC2)cc1,68.1%

row,Structure (SMILES),growth
1,O=S(=O)(NCCNc1cc(-c2cn(-c3ccccc3)nc2-c2cccc(O)c2)ccn1)c1ccc(F)cc1,20.1%
2,CCN(CC)C(=O)CCCCCn1c2ccccc2c2c3c(c4c5ccccc5[nH]c4c21)C(=O)N(O)C3=O,-50.7% (active)
3,Nc1ccc(Br)cn1,93.4%
4,OCC(CO)(CCl)CCl,104%
5,C=C(C)[C@@H]1CC[C@]2(CN)CC[C@]3(C)[C@H](CC[C@@H]4[C@@]5(C)CCC(=O)NC(C)(C)[C@@H]5CC[C@]43C)[C@@H]12,58.9%
6,C[C@@H](C(=O)O)c1ccc2c3cc(Cl)ccc3n(Cc3cc(=O)oc4ccc(Cl)cc34)c2c1,76.3%
7,NS(=O)(=O)c1ccc(CCNC(=O)/C=C/c2ccc(Cl)cc2)cc1,83.7%
8,Cn1c(/C(C#N)=C/c2ccc3ccccc3c2)cc2ccccc21,57.5%
9,O=C1c2cc3c(cc2-c2c1c1ccc(Cl)cc1c(=O)n2C[C@H](O)[C@@H](O)[C@H](O)CO)OCO3,-71.6% (active)
10,O=[N+]([O-])c1cccc(/C=N\Nc2ccccc2)c1,47.4%
11,Cn1cc(-c2csc(-c3c[nH]c4ccccc34)n2)c2cccnc21,57.2%
12,Cc1cc(N2CCOCC2)nc(N(CCCNc2ccnc3cc(Cl)ccc23)Cc2ccco2)n1,32.2%
13,CC[C@H](CC[C@@H](C)[C@H]1CC[C@H]2[C@@H]3/C(=C/c4cccnc4)C(=O)C4=CC(=O)CC[C@]4(C)[C@H]3CC[C@]12C)C(C)C,65.4%
14,C/C(=N/NC(N)=S)C(=O)O,73.6%
15,COc1cc2nc(Cl)nc(Nc3cccc(C(=O)/C=C/c4ccccc4)c3)c2cc1OC,50.8%
16,C=C1CC[C@@H](C(=O)OC)Cc2nc(C)ccc21,93.6%
17,COc1cc2c(cc1OC)C(=O)/C(=C/c1cc(-c3ccc4c(c3)OCO4)n[nH]1)C2,-72.6% (active)
18,O=C1CN(c2ccccc2)C(=O)C1C(=O)Nc1ccc(Cl)c(Cl)c1 (stereo not given),5.84% [100 µM] (active)
19,COc1cccc(-c2nn(-c3ccccc3)cc2-c2ccnc(NCCCNS(=O)(=O)c3ccccc3)c2)c1,13.8%
20,[B-][N+](CC)(CC)c1ccccc1,83.8%

# Source: PubChem BioAssay (NCI)
